hgDAF12 agonist: agonists of H. glycines DAF-12 nuclear receptor; HEK293 GAL4-hgDAF12 UAS-luciferase reporter, agonist luminescence; normalized to butyrate control; activation, % at 6.8 µM; actives 1.8% (n = 370,000); AID 687014;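 active = activation above a cutoff set at the mean of all screened compounds plus 3 SD, cut at about 10% in these data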;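 note: 0% = DMSO wells and 100% = sodium butyrate wells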
SMARCA2 act: SMARCA2 function activation, primary screen; MG213 cells, MMTV-luciferase reporter, dexamethasone, overnight; activation, % at 9.1 µM; actives 1% (n = 370,000); AID 652017; in the data active = activation above about 7.8%;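 note: 0% = vehicle wells and 100% = reference activator wells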
hcDAF12 agonist: activates DAF-12 receptor from parasite H. contortus | HEK293 hcDAF-12 lit1-tk-luc reporter, luminescence; 0% DMSO, 100% Δ7-dafachronic acid | activation, % at 6.8 µM | actives 1.4% (n = 370,000) | AID 652067;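 active = activation above the mean of all tested compounds plus 3 SD, cut at about 5.5% in these data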;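 note: 100% = response to 3 µM Δ7-dafachronic acid high control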
DAX1 inh: blocks DAX1 repression of SF-1 activated StAR promoter; HEK293T StAR-luciferase reporter, SF-1/DAX-1 repression relief; inhibition, % at 6.8 µM; actives 1.1% (n = 370,000); AID 652010;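 active = inhibition above the mean over all tested compounds plus 3 SD, cut at about 3.6% in these data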;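 note: 0% = DAX-1 cells with DMSO and 100% = cells lacking DAX-1 with DMSO; higher inhibition means more luminescence from relief of DAX-1 repression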
ssDAF12 agonist: activates DAF-12 receptor from parasite S. stercoralis | HEK293 ssDAF-12/GRIP1 lit1-tk-luc reporter, luminescence; % of 3 µM dafachronic acid response | activation, % at 6.8 µM | AID 652126 | actives 1% (n = 370,000);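 active = activation above the mean over all tested compounds plus 3 SD, cut at about 0.9% in these data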;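 note: 0% = DMSO-only wells and 100% = 3 µM delta7-dafachronic acid wells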
DAX1 conf: confirmation of human DAX1 (NR0B1) inhibitors; shares compounds with DAX1 inh; HEK293T StAR-promoter luciferase reporter, SF-1/DAX-1 repression; inhibition, % at 6.8 µM; actives 87% (n = 2,400);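 active = inhibition above the average of every tested compound plus 3 SD, cut at about 3.8% in these data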;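 note: 0% = DAX-1 cells with DMSO and 100% = no DAX-1 control cells with DMSO; active compounds raise luminescence by relieving repression of the StAR reporter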
SF1 mutant ctr: counter-screen for DAX1 inhibitors: nonselective inhibitors with SF-1 AF2 mutant; shares compounds with DAX1 inh; HEK293 StAR-luciferase, luminescence; inhibition, % at 6.8 µM; actives 78% (n = 2,400); AID 652136;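 active = inhibition above the mean of all tested compounds plus 3 SD, cut at about 3% in these data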;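 note: 0% = DAX-1 transfected cells with DMSO and 100% = cells without DAX-1 with DMSO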
SMARCA2 act conf: confirmation of SMARCA2 (BRM) function activators; shares compounds with SMARCA2 act; MG213 cells, MMTV-luciferase with dexamethasone, luminescence, overnight; MG213 cells expressing E1A, Rb sequestered; DMSO wells 0%, reference activator 100%; activation, % at 9.1 µM; actives 30% (n = 3,500);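 active = activation above its plate's cutoff, the mean activation of tested wells plus 3 SD, cut at about 7.9% in these data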
GAL4-VP16 Luc: GAL4-VP16 reporter activation counter-screen | HEK293 GAL4-VP16 pG5luc reporter, luciferase luminescence; scaled: DMSO wells 0%, SAHA wells 100% | activation, % at 9.1 µM | AID 686939 | shares compounds with SMARCA2 act | actives 41% (n = 3,500);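 active = activation above the solvent-only control well mean plus 3 SD, averaged across control plates, cut at about 5.2% in these data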
LXRb hcDAF ctr: activates human LXR-beta, counter-screen for hcDAF-12 agonists; AID 743027; shares compounds with hcDAF12 agonist; 3,400 tested, under 10 active; activation, % at 6.8 µM; HEK293 Gal4-LXR tk-luc reporter, luminescence, 24 h; normalized: DMSO 0%, positive control 100%;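 active = mean percent activation of the reporter above a cutoff set as the average over tested compounds plus their standard deviation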
Target sequence (P55055 whole entry, looked up, the tested form may be a part): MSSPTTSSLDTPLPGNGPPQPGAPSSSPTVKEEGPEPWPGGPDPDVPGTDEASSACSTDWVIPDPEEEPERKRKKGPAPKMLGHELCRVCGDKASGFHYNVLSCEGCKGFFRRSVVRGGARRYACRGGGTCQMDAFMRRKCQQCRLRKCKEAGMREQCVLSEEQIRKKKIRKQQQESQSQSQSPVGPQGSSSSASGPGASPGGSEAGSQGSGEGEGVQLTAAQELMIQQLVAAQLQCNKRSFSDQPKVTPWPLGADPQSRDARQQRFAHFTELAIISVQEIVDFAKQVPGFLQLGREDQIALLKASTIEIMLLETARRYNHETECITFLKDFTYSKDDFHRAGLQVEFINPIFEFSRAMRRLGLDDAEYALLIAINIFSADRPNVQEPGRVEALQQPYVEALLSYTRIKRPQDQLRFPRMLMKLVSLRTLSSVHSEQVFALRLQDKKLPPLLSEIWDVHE
hcDAF12 conf: confirmation of H. contortus DAF-12 agonists | shares compounds with hcDAF12 agonist | HEK293 hcDAF-12 lit1-tk-luc reporter, luminescence; % of Δ7-dafachronic acid response | activation, % at 6.8 µM | actives 61% (n = 3,400) | AID 743032;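 active = mean activation across triplicate tests above the threshold derived from the earlier primary screen, cut at about 5.5% in these data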;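 note: 0% = DMSO only wells and 100% = 3 µM Δ7-dafachronic acid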
hgDAF12 conf: confirmation of H. glycines DAF-12 agonists; shares compounds with hgDAF12 agonist; HEK293 GAL4-hgDAF12 luciferase reporter, agonist mode; percent of butyrate response; activation, % at 6.8 µM; actives 80% (n = 3,300); AID 743050;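 active = mean activation over triplicate wells above the hit cutoff derived from the earlier primary screen, cut at about 11% in these data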;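 note: 0% = DMSO low control and 100% = 2 mM sodium butyrate high control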
LXR ag 2: counter-screen for DAF-12 agonists: agonists of human LXR-beta; AID 743051; activation, % at 6.8 µM; 3,300 tested, under 10 active; shares compounds with hgDAF12 agonist; HEK293 Gal4-LXR luciferase reporter, 24 h;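 active = mean activation of the triplicate above a set limit carried over from the primary screen, none filed active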
* hit, by the source's call; x = no result shown. Hits are enriched below; roughly 4.2% of the tested compounds scored in any of these assays.

SMILES	hgDAF12 agonist	SMARCA2 act	hcDAF12 agonist	DAX1 inh	ssDAF12 agonist	DAX1 conf	SF1 mutant ctr	hgDAF12 conf	LXR ag 2	others
CCOc1cccc(-c2cnc3cccnn23)c1	21*	5	1	6.1*	0	7.1*	5.1*	16*	0
CC(=O)Nc1ccc(Nc2nccc(C)n2)cc1	4	0	4	2	0	x	x	x	x
Cc1ccc(C(=O)Nc2ccc3c(c2)OCO3)cc1	13*	3	20*	5.6*	3.3*	11*	6.0*	x	x	LXRb hcDAF ctr=2;hcDAF12 conf=14*
CC(C)(C)c1ccc(-c2noc(CCC(=O)NC3CC3)n2)cc1	-12	x	-7	x	-3	x	x	x	x
COC(=O)[C@]12C[C@H](CC(=O)NCCc3ccccc3OC)C(=O)N(CCc3ccc(OC)c(OC)c3)C1=C[C@H](C(C)(C)C)O[C@@H]2C	1	-1	-2	-2	-2	x	x	x	x
COc1ccc2oc(=O)c(C(=O)Nc3ccccc3O)cc2c1	19*	5	6.1*	5.6*	1	11*	6.8*	16*	1
CC(C)[C@H](NC(=O)OCc1ccccc1)C(=O)N[C@@H](Cc1ccccc1)C1(O)CN(C)C(C(=O)NCc2ccccn2)CO1 (stereo partly specified)	-2	x	-1	x	-2	x	x	x	x
CCNC(=O)c1sc(=S)n(-c2ccc(C)cc2)c1N	0	1	-2	-1	-2	x	x	x	x
CC1=C[C@]2(CN(CC3CC3)C3=N[C@H](c4ccccc4)CC(=O)N32)n2c(=O)n(-c3ccccc3)c(=O)n2C1	1	x	-1	x	-1	x	x	x	x
COc1cccc(=O)c2c(C)n(-c3ccc(C(=O)O)cc3)c(C)c12	0	-3	-1	0	-2	x	x	x	x
O=C(CSc1nnc(-c2ccccc2)n1Cc1ccccc1)N1CCOCC1	1	6	0	0	0	x	x	x	x
Cc1csc2ncc(C(=O)NCCC(c3ccccc3)c3ccccc3)c(=O)n12	-2	-2	-2	0	-1	x	x	x	x
COc1ccc([C@H]2Cc3cc(O)cc(O)c3C(=O)O2)cc1O	18*	5	14*	5.2*	2.3*	20*	13*	25*	1	LXRb hcDAF ctr=2;hcDAF12 conf=11*
Cc1c(/C=N\NC(=O)c2ccc(F)cc2)cnn1C	0	1	0	0	-1	x	x	x	x
CCn1c(COc2ccc(C)cc2)nnc1SCC(=O)Nc1ccc(C(=O)OC)cc1	3	-4	1	-2	-2	x	x	x	x
CSCc1ccc(C(=O)N2CCCC(Nc3ccc4c(c3)OCCO4)C2)o1 (stereo unspecified)	2	4	1	0	-1	x	x	x	x
Cc1nc2ccc(-c3nc4ccccc4[nH]3)cc2[nH]1	19*	16*	8.3*	5.6*	0	12*	6.4*	19*	1	SMARCA2 act conf=14*;GAL4-VP16 Luc=12*;LXRb hcDAF ctr=1;hcDAF12 conf=8.1*
CCn1c(C)cc(C(=O)COC(=O)c2cccnc2SC)c1C	15*	11*	5	5.9*	0	6.1*	4.4*	14*	1	SMARCA2 act conf=8.0*;GAL4-VP16 Luc=8.5*
Cc1ccc(-c2cc(C(=O)NN=Cc3cc(Br)ccc3O)[nH]n2)cc1C	1	-4	0	-4	-1	x	x	x	x
Cc1cc(/C=C(\C#N)C(=O)Nc2ccccc2F)c(C)[nH]1	17*	2	5	12*	0	15*	5.5*	16*	1
COc1ccc2nc(N3CCOCC3)cc(C)c2c1	17*	5	4	5.8*	0	12*	6.3*	14*	1
COc1ccccc1C(=O)O/N=C(\N)c1ccc(Cl)cc1	18*	6	9.2*	5.0*	1.4*	1	3	14*	1	LXRb hcDAF ctr=1;hcDAF12 conf=6.3*
Clc1ccc(OCc2nc3ccccc3[nH]2)cc1	23*	5	2	4.7*	0	9.8*	9.3*	10	1
COc1ccc(-c2cc(=NC(CC(C)C)C(=O)O)c3cc(C)ccc3o2)cc1 (stereo unspecified)	17*	6	5	5.2*	1	4.5*	5.2*	10	0
CCCCc1c(-c2ccccc2OC)ncn1Cc1cccc(F)c1	-3	-5	0	0	-2	x	x	x	x
CC(C)c1[nH]nc2c1C(c1ccccc1)NC2=O (stereo unspecified)	2	-1	-1	1	-1	x	x	x	x
CC(=O)N(C)c1ccc(N=Nc2c(C)[nH]n(C(N)=S)c2=O)cc1	16*	6	6.5*	4.8*	0	12*	5.3*	17*	1
Cc1ccc2nc(-c3ccccc3)c(Cc3ccccn3)n2c1	13*	5	7.4*	5.1*	1.4*	7.4*	6.2*	16*	0	LXRb hcDAF ctr=1;hcDAF12 conf=8.3*
CCN1CCN(c2ccc(NC(=O)c3ccco3)cc2)CC1	14*	8.3*	4	8.0*	-1	4.9*	5.4*	13*	0	SMARCA2 act conf=5;GAL4-VP16 Luc=5

Screens: PubChem, The Scripps Research Institute Molecular Screening Center
